{
  "source": "PubChem BioAssay AID2540",
  "about": "(Sanford-Burnham Center for Chemical Genomics, 2010)",
  "note": "The campaign covered roughly 330,000 compounds. About 4,100 (1.2%) were called active. The list comes from a sample in which actives are over-represented; it also holds similar structures and randomly drawn compounds. A number with no mark means an inactive call. No stated cut-off is given here; in the data, active means inhibition above about 50%; inactive means the rest.",
  "data": [
    {"biological_target": "Sentrin-specific protease 8 (Homo sapiens) (UniProt Q96LD8)", "sequence (Q96LD8 whole entry, looked up)": "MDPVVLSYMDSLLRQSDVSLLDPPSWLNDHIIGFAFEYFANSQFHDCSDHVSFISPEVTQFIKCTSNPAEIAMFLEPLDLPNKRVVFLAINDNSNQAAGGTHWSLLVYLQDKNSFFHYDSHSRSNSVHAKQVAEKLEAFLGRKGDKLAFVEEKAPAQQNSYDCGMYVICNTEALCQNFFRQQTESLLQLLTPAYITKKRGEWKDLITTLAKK", "experiment": "SENP8 protease inhibitors, primary screen, biochemical, luminescence (AID 2540)", "conditions": "purified SENP8, Z-RLRGG-aminoluciferin cleavage, at 10 µM, stronger effect = higher value", "values": [
      {"smiles": "O=C(/C=C/NNC(=O)c1cccc(Br)c1)c1ccccc1", "inhibition": "-1.09%"},
      {"smiles": "O=C(CCCCCn1c(=S)[nH]c2ccsc2c1=O)NC1CCCCC1", "inhibition": "0.315%"},
      {"smiles": "CCc1ccc(NC(=O)COC(=O)c2cccs2)cc1", "inhibition": "11.2%"},
      {"smiles": "Cn1cnc(C(F)(F)F)c1-c1ccc([N+](=O)[O-])cc1", "inhibition": "2.27%"},
      {"smiles": "Cc1onc(C(=O)Nc2ccc3c(c2)OCO3)c1[N+](=O)[O-]", "inhibition": "-9.15%"},
      {"smiles": "COc1ccc(OCC(=O)NCCS(=O)(=O)N2CCN(c3ccc(F)cc3)CC2)cc1", "inhibition": "1.89%"},
      {"smiles": "c1ccc(-c2noc(-c3cccs3)n2)nc1", "inhibition": "88.9% (active)"},
      {"smiles": "Cc1ccc2sc(NNC(=O)c3ccc4c(c3)OCCO4)nc2c1C", "inhibition": "-5.8%"},
      {"smiles": "Clc1ccc(-n2nnnc2CN2CCCCC2)cc1Cl", "inhibition": "-12%"},
      {"smiles": "O=C1C2CCCN2C(=O)N1CCCCN1CCN(c2cccc(C(F)(F)F)c2)CC1", "note": "(centres undefined)", "inhibition": "11.4%"},
      {"smiles": "O=C(CNCc1ccco1)Nc1cc(S(=O)(=O)N2CCOCC2)ccc1N1CCCC1", "inhibition": "-6.3%"},
      {"smiles": "Cc1nnc2n1N=C(c1ccccc1)CS2", "inhibition": "1.54%"},
      {"smiles": "Cc1[nH]n(C)c(=O)c1N=Nc1ccc(S(C)(=O)=O)cc1", "inhibition": "-4.34%"},
      {"smiles": "COc1cccc(Nc2nc(N)c([N+](=O)[O-])c(NCc3ccco3)n2)c1", "inhibition": "-2.27%"},
      {"smiles": "COc1cc(OC)cc(-c2c(C#Cc3ccsc3)c3cc(-c4ccc(OC)cc4F)ccc3n2C)c1", "inhibition": "-6.93%"},
      {"smiles": "CCCOc1ccc(C2=CSC3=NCCN23)cc1Cl", "inhibition": "-25.9%"},
      {"smiles": "COc1cc(/C=C(\\C#N)c2nc3c(s2)CC(C)CC3)ccc1O", "note": "(centres undefined)", "inhibition": "-4.73%"},
      {"smiles": "O=C(C[C@@H]1C/C=C\\CCC(=O)OC[C@@H]2CCCN2C1=O)NCCO", "inhibition": "-14.7%"},
      {"smiles": "COc1ccc(SCCN2CCN(CC(C)C)CCC2=O)cc1", "inhibition": "5.29%"},
      {"smiles": "COC(C/C=C/C(=O)[C@@H](C)OCc1ccccc1)OC", "inhibition": "-1.1%"},
      {"smiles": "c1ccc2sc(NN=C3CCCC3)nc2c1", "inhibition": "72% (active)"},
      {"smiles": "CN(C)CCCN(C(=O)c1ccc(S(=O)(=O)N2CCCCCC2)cc1)c1nc2cc3c(cc2s1)OCCO3", "inhibition": "6.61%"},
      {"smiles": "CN1CCN(c2ncc3c(n2)CC(c2ccccc2F)CC3=O)CC1", "note": "(centres undefined)", "inhibition": "-5.2%"},
      {"smiles": "O=c1oc2ccccc2cc1-c1cn(-c2ccccc2)c(=S)[nH]1", "inhibition": "-12.9%"},
      {"smiles": "CC1=NN(C(N)=S)C(=O)C1N=Nc1cc(Cl)ccc1Cl", "note": "(centres undefined)", "inhibition": "70.4% (active)"},
      {"smiles": "Cc1ccnc(N2C(=O)c3ccc([N+](=O)[O-])cc3C2=O)c1", "inhibition": "6.9%"},
      {"smiles": "CSc1nnc2ccc(-c3ccc(C)cc3)nn12", "inhibition": "-14.2%"},
      {"smiles": "c1ccc(CCc2nc(-c3ccncc3)no2)cc1", "inhibition": "-9.99%"},
      {"smiles": "CCCC(=O)Nc1cccc(NC(=S)NC(=O)C(C)Oc2ccc(Cl)cc2Cl)c1", "note": "(centres undefined)", "inhibition": "-4.44%"},
      {"smiles": "Cc1cc(N=Nc2ccc3ccccc3c2)ccc1O", "inhibition": "95.5% (active)"},
      {"smiles": "CC(=O)Nc1ccc(/C=C/C(=O)c2ccccc2)cc1", "inhibition": "-16.7%"},
      {"smiles": "CC(=O)Oc1ccc2c(=O)oc(-c3ccc([N+](=O)[O-])cc3)nc2c1", "inhibition": "94.9% (active)"},
      {"smiles": "CCOC(=O)C1(Cc2cccc(OC)c2)CCN(Cc2csc(C(C)=O)c2)CC1", "inhibition": "-11.2%"},
      {"smiles": "O=C(COC(=O)c1ccc(F)cc1)Nc1ccc2c(c1)OCO2", "inhibition": "-15.4%"},
      {"smiles": "CCN1CCN(c2ccc(S(=O)(=O)N3CCCCC3)cc2NC(=O)c2cccc(NC(C)=O)c2)CC1", "inhibition": "-4.93%"},
      {"smiles": "COc1ccc(C2=NOC(COC(=O)c3ccc4ccccc4n3)C2)cc1", "note": "(centres undefined)", "inhibition": "-6.73%"},
      {"smiles": "O=C(CCN1C(=O)c2ccccc2C1=O)NNC(=O)c1ccc(Cl)cc1Cl", "inhibition": "-11.3%"},
      {"smiles": "Cc1ccsc1C1C(C#N)=C(N)OC2=C1C(=O)CC(C)C2", "note": "(centres undefined)", "inhibition": "-10.3%"},
      {"smiles": "COc1cc(/C=C2\\Oc3ccc(C#Cc4ccc(O)cc4)cc3C2=O)cc(OC)c1", "inhibition": "5.28%"},
      {"smiles": "CC(=O)c1cnc(SCC(=O)O)nc1C", "inhibition": "6.9%"},
      {"smiles": "O=S1(=O)CC/C(=N\\Nc2ccc(F)cc2)c2ccsc21", "inhibition": "-11.5%"},
      {"smiles": "CCn1c2ccccc2c2cc(NC(=O)Nc3ccc([N+](=O)[O-])cc3C)ccc21", "inhibition": "-10.4%"},
      {"smiles": "Fc1ccc2nc(N3CCCCC3)sc2c1", "inhibition": "72.2% (active)"},
      {"smiles": "O=C(O)c1ccc(OCC2CCCO2)cc1", "note": "(centres undefined)", "inhibition": "-8.8%"},
      {"smiles": "C/C(=N\\Nc1nncc2ccccc12)c1ccc(Cl)c([N+](=O)[O-])c1", "inhibition": "5.46%"},
      {"smiles": "Clc1ccc(CSc2nnc([C@@H]3CCCN3)o2)cc1", "inhibition": "-0.161%"},
      {"smiles": "CSc1cccc(NC(=O)CSc2ccccc2)c1", "inhibition": "-14.5%"},
      {"smiles": "Fc1ccccc1-c1cc2cc3c(cc2cn1)OCO3", "inhibition": "70.8% (active)"},
      {"smiles": "Nc1ccc(N=Nc2ccccc2Cl)c(N)n1", "inhibition": "72.7% (active)"},
      {"smiles": "CC1(c2ccc3ccccc3c2)NC(=O)NC1=O", "note": "(centres undefined)", "inhibition": "-0.811%"},
      {"smiles": "COc1ccc(C(=O)Nc2ccc3c(c2)OCO3)cc1OC", "inhibition": "77.5% (active)"},
      {"smiles": "CCOC(=O)C1CCN(S(=O)(=O)c2ccc3c(c2)N(C(C)=O)CCO3)CC1", "inhibition": "-1.03%"},
      {"smiles": "Cn1c(-c2ccco2)nc2cc3ccccc3cc21", "inhibition": "94.4% (active)"},
      {"smiles": "COc1cccc(C(=O)c2cc3ccc(O)cc3oc2=O)c1", "inhibition": "96.9% (active)"},
      {"smiles": "CCOC(=O)/C(=C\\c1ccc([N+](=O)[O-])cc1)C(=O)c1cc(C(C)=O)c(Nc2ccccc2)s1", "inhibition": "6.19%"},
      {"smiles": "Cc1ccc(C)c(NC(=O)NNC(=O)c2ccc3ccccc3c2O)c1", "inhibition": "-2.4%"},
      {"smiles": "N#Cc1ccc(S(=O)(=O)NCC(=O)OCC(=O)NCCc2ccccc2)cc1", "inhibition": "2.9%"},
      {"smiles": "Clc1ccc(COn2c(-c3ccc(Cl)cc3Cl)nc3ncccc32)cc1", "inhibition": "1.77%"},
      {"smiles": "COC(=O)CNC(c1ccccc1Cl)c1cc(Br)ccc1NC(=O)CCN1CCOCC1", "note": "(centres undefined)", "inhibition": "-4.92%"}
    ]}
  ]
}
